Screening results: PubChem BioAssay, several laboratories
Only some compounds are listed: those with a hit (about 1.4% of all), similar ones and a draw of the others.
PrPC TRFRET = cell surface PrPC inhibition, primary TR-FRET screen; AID 720596; P04156; TR-FRET read-out; inhibition, % at 13.8 µM; 370,000 compounds, 0.43% hits; in the data active means inhibition above about 24%; further: 0% = median of the test wells and 100% = reference compound wells
Mtb hypoxia rep = Mtb hypoxia fluorescent reporter inhibition; M. tuberculosis hypoxia-regulated fluorescent reporter, fluorescence; fluorescence inhibition, % (concentration not given with the values); 300,000 compounds, 0.1% hits; in the data active means fluorescence inhibition mostly above about 23%, no sharp cut-off; inactive means mostly below about 17%
RecA splice inh = inhibitors of M. tuberculosis RecA intein splicing. cell-free RecA intein splicing, fluorescence. inhibition, % (concentration not given with the values). 290,000 compounds, 0.75% hits. AID 2221; in the data active means inhibition above about 30%;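 further: 0% = vehicle wells and 100% = reference inhibitor control wells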
Target sequence (P9WHJ3 whole entry, looked up, canonical isoform): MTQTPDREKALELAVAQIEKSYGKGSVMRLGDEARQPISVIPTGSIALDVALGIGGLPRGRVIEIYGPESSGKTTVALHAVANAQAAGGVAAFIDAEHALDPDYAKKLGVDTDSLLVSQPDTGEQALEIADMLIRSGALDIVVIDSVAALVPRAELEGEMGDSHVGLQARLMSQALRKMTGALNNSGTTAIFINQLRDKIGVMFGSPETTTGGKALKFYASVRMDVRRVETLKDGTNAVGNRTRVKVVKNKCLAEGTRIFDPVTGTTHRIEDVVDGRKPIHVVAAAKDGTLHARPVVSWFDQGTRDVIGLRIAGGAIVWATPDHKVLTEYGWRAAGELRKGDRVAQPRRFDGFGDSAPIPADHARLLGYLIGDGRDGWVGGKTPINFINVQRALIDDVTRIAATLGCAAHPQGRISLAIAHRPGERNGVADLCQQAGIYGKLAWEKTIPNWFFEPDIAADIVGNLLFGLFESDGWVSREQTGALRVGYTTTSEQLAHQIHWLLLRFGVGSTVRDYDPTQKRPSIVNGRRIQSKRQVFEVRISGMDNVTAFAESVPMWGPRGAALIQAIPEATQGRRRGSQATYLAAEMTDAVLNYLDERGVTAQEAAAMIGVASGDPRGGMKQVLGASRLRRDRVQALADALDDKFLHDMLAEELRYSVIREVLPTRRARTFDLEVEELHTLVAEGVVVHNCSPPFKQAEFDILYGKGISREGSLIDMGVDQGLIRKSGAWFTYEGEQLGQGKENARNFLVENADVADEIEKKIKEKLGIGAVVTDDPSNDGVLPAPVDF
BJeLR lethal = kills HRASV12-expressing BJeLR cells; BJeLR (HRASV12) viability, CellTiter-Glo ATP luminescence, 48 h; inhibition, % (concentration not given with the values); 300,000 compounds, 0.17% hits; AID 1554; in the data active means inhibition above about 50%
PrP 5UTR inh = suppresses PrP 5' UTR mRNA reporter expression | cell-based PrP 5' UTR mRNA reporter, plate reader | inhibition, % (concentration not given with the values) | 340,000 compounds, 0.35% hits | AID 488862; in the data active means inhibition above about 52%; further: 0 = median of the neutral control wells
3CLpro inhibitor = SARS-CoV 3CLpro protease inhibition; P0C6X7; recombinant SARS-CoV 3CLpro, quenched FRET peptide cleavage; inhibition, % at 6 µM; 290,000 compounds, 0.14% hits; in the data active means inhibition above about 12%
Numbers without * were called inactive; . = not tested or not shown.

SMILES	PrPC TRFRET	Mtb hypoxia rep	RecA splice inh	BJeLR lethal	PrP 5UTR inh	3CLpro inhibitor
COC(=O)c1ccc2c(c1)C(C)(C)C(/C=C/c1ccc(O)cc1)=[N+]2C	5	1	0	29	-32	5
O=C(Oc1ccc(-c2nnco2)cc1)c1ccco1	0	5	47*	-8	-27	.
Cc1ccc(N2CC(O)=C(c3ccccc3)C2=N)cc1	7	8	-3	1	-34	4
O=C(OCC#CCSc1nnc(-c2cccc3ccccc23)o1)c1cc2ccccc2o1	-1	48*	.	.	-33	.
CC(=O)N1CCN(C(=O)c2cc(C)nc3ccccc23)CC1	-1	12	1	4	-14	1
O=C(CC1CC=CCCCC(=O)OC(c2ccccc2)CNC1=O)NC(CO)Cc1ccccc1 (stereo not given)	.	-5	.	.	.	.
CC(C)CC1CN=C(Nc2ccccc2)N1CC1CCCCC1 (stereo not given)	.	0	.	.	.	.
Cc1cccc(NS(=O)(=O)c2ccc(-c3cnc(C4CC4)o3)cc2)c1C	18	-16	10	53*	79*	1
O=C1NC(=O)C(=Cc2ccccc2Oc2ccc(Cl)cc2)S1	.	0	.	.	.	.
c1ccc2[nH]c3cc4ncnc4cc3nc2c1	-29	.	60*	-1	-46	-7
CCN(CC)c1ccc(/C=C2\C(=O)NC(=S)N(C)C2=O)o1	-42	58*	-2	-10	-72	1
CCN(c1ccccc1)S(=O)(=O)c1ccc(Cl)c(NC(=O)COC(=O)c2cc(O)c3ccccc3c2O)c1	.	.	80*	3	.	3
CCOC(=O)c1c(C)oc2c1C(=O)c1ccccc1C2=O	5	-9	59*	.	-89	0
CSc1ncc(Cl)c(C(=O)Nc2ccc(C)c(C)c2)n1	-3	-4	-1	1	.	5
CCOC(=O)c1ccc(NC(=O)C2CCN(S(=O)(=O)c3ccccc3)CC2)cc1	-4	3	1	-3	-62	0
CCCCC1=CC2=C(c3ccco3)C(=O)C(C)(OC(=O)c3ccc(OC)cc3)C(=O)C2=CN1Cc1ccccc1 (stereo not given)	31*	6	6	3	-5	.
Cc1cnc(C(=O)NC(C)CCc2ccccc2)cn1 (stereo not given)	1	38*	-1	14	0	4
N#CC1=C(N)C(C#N)(C#N)[C@H](c2c(F)cccc2F)[C@H]2CC3(CC=C12)OCCO3	1	-2	35*	-2	-11	5
CCOC(=O)c1c(NC(=O)/C=C\C(=O)O)sc(C)c1-c1ccccc1	6	.	56*	1	-15	1
CCN1C(=O)NC(c2cccc(C(F)(F)F)c2)C(C(C)=O)C1C (stereo not given)	.	16	.	.	.	.
CN(C)c1ccc(/C=C/C=C/c2sc3ccccc3[n+]2C)cc1	-52	.	1	59*	-28	-1
COC(=O)c1ccc(-n2c(C)cc(C(=O)COC(=O)C3=COCCO3)c2C)cc1	-3	14	.	.	6	.
COC(=O)Nc1nn(-c2ccc(OC)cc2)c(=O)c(C#N)c1C	-67	2	40*	19	-9	-2
CC(C)CC(NC(=O)c1nc[nH]c1C(=O)NCC(=O)OCc1ccccc1)C(=O)OCc1ccccc1 (stereo not given)	.	4	.	.	.	.
CCCCS/C(=C(/C#N)C(N)=O)c1cc2c([nH]1)CCCC2	-11	12	36*	2	0	-6
SMILES	PrPC TRFRET	Mtb hypoxia rep	RecA splice inh	BJeLR lethal	PrP 5UTR inh	3CLpro inhibitor
O=C(CCN1C(=O)/C(=C\c2ccccc2F)SC1=S)Nc1ccc(C(=O)O)c(O)c1	-22	.	32*	4	-13	7
O=C(COC(=O)c1ccc2c(c1Cl)C(=O)c1ccccc1C2=O)NC1CC1	-41	0	41*	0	-22	0
O=C(C1CCCN(S(=O)(=O)c2cccc3nsnc23)C1)N1CCc2ccccc21 (stereo not given)	-31	6	5	1	-20	3
CCOC(=O)/C(=N\Nc1ccccc1)N1CC1	6	.	-1	13	-38	5
O=C(Oc1cccc(OC(=O)c2ccco2)c1)c1ccco1	-6	12	49*	-2	-12	0
COc1ccc(C=NNC(=S)Nc2cc(C(F)(F)F)ccc2Cl)cc1	.	14	.	.	.	.
CN(C(=O)CSc1ncnc2sc3c(c12)CCC3)C1CCS(=O)(=O)C1 (stereo not given)	-7	32*	.	.	-5	.
CCC(C)C1CN=C(N)N1CCCc1cc(OC)c(OC)c(OC)c1 (stereo not given)	.	-2	.	.	.	.
COc1ccc(F)c(C2C(C#N)=C(N)Oc3n[nH]c(C(C)(C)C)c32)c1 (stereo not given)	4	-6	7	-10	-26	-8
O=Cc1cc2ccccc2nc1SCc1ccc(Cl)c(Cl)c1	1	.	3	55*	51	9
CCN(CC)c1ccc2c(-c3ccc(S(=O)(=O)O)cc3S(=O)(=O)[O-])c3ccc(=[N+](CC)CC)cc-3oc2c1	.	39*	1	27	3	-496
CCC(C)C(NC(=O)C1CCN(C(=O)C(NS(=O)(=O)c2ccc(C)cc2)C(C)C)CC1)C(=O)O (stereo not given)	.	9	.	.	.	.
O=C1ON=C(c2ccccc2)/C1=C/c1ccc(-c2ccccc2[N+](=O)[O-])o1	-7	12	.	.	5	15*
Cc1cc(C(=O)CSc2ccc(F)cc2)cc(C)c1OC(=S)N(C)C	7	-9	4	-2	68*	5
COc1ccc(-c2csc(NC(=O)c3ccc(S(=O)(=O)N4CCc5ccccc5C4)cc3)n2)cc1	0	3	1	24	-3	-1
CCOc1cc(C=NNC(=O)CN2CCCCC2)ccc1O	.	7	.	.	.	.
O=C(CN1C(=O)/C(=C2/SC(=S)N(CCS(=O)(=O)O)C2=O)c2ccccc21)Nc1cccc(C(F)(F)F)c1	-1	16	.	.	-29	.
CCOC(=O)CSc1ncnc2c1nnn2-c1ccc(F)cc1	-7	9	24	-2	-5	3
O=C(O)CC1c2ccc(C(F)(F)F)cc2S(=O)(=O)N1C1CCCCC1 (stereo not given)	.	15	.	.	.	.
CCC(C)(C)c1ccc(OCCCC[n+]2cccc(C)c2C)c(C(C)(C)CC)c1	17	.	18	57*	-3	4
O=Cc1cc2ccccc2nc1SCc1ccc(Cl)cc1	-4	.	2	63*	47	-1
c1ccc(CSc2nnc(-c3cccnc3)o2)cc1	1	40*	-4	-2	-49	-5
CCC(C)C(=O)OCC1(c2ccc(C)cc2OC(=O)C(C)C)CO1 (stereo not given)	-2	.	.	53*	2	.
COc1ccc(C2c3ccc4ccccc4c3Oc3ncn(CCCN(C)C)c(=N)c32)cc1 (stereo not given)	-4	.	11	54*	5	-12
c1ccc(Nc2nc(NCC3CCCO3)c3ccccc3n2)cc1 (stereo not given)	20	-32	10	12	-16	6
COc1cc(/C=C/c2ccc3c([N+](=O)[O-])cccc3n2)ccc1OCC(=O)O	-10	77*	5	3	-39	1
CCOC(=O)N(NC(=O)C(O)(c1ccccc1)c1ccccc1)c1ccccc1	14	0	3	7	-39	-4
CCCCCCSc1ccc(C2C3C(=O)N(CC)C(=O)C3[C@]3(C(=O)OC)CCCCN23)cc1 (stereo not given in full)	.	12	.	.	.	.
